RT RNaseH block = inhibitors of HIV-1 reverse transcriptase RNase H; actives 1.9% (n = 65,000); RT-RNase H RNA/DNA duplex cleavage, fluorescence; inhibition, % at 10 µM; AID 565; in the data active means inhibition above about 50%
RmlC RmlD mix = mixture blocks RmlC and RmlD coupled enzyme activity; inhibition, % at 5.5 µM; AID 1532; RmlC/RmlD coupled enzyme inhibition, 384-well mixture HTS; actives 0.39% (n = 110,000); in the data active means inhibition above about 30%, passing the limit was not always enough
RmlCD fluor art = counter-screen for RmlC/RmlD inhibitors: fluorescence artifact | calls only | AID 1696 | RmlC/RmlD assay fluorescence artifact counter-screen | shares compounds with RmlC RmlD mix | actives 96% (n = 360); call rule not given here;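 further: compound alone with no enzyme and no substrates present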
Numbers without * were called inactive; i = inactive; ? = inconclusive; . = no result given; + = active, no number. The sample as a whole holds a higher share of hits than the screen did.

SMILES | RT RNaseH block | RmlC RmlD mix | RmlCD fluor art
CC1(C)Cc2ccccc2-c2nc(NCCO)n(-c3ccccc3)c(=O)c21 | -2.9 | 51.0* | +
Cc1ccc(NC(=O)Nc2cccs2)nc1 | . | 0.7 | .
O=C(O)c1ccc(-c2nc3ccccc3[nH]2)cc1 | . | . | i
N=c1c(C(=O)NCc2ccc(F)cc2)cc2c(=O)n3ccccc3nc2n1Cc1cccnc1 | . | 52.7* | +
Cc1cc2c(C)c(C)c(=O)[nH]c2cc1N | . | 45.2* | +
CCOc1cccc2cc(-c3csc(NC(=O)CCC(=O)N4CCC(C)CC4)n3)c(=O)oc12 | . | + | +
Cc1ccc2[nH]c3c(=O)n(CCN4CCOCC4)cnc3c2c1 | . | 6.7 | .
COc1ccc(N(Cc2cc(=O)[nH]c3ccccc23)C(=O)c2ccco2)cc1 | 8.6 | -9.1 | .
Cc1oc2ccccc2c1-c1cn2c(n1)SCC2 | 3.5 | 51.9* | +
CSc1nc(NCc2ccco2)c2c3c(sc2n1)CN(C)CC3 | -5.0 | 4.2 | .
Cc1cc(=O)n2ccccc2c1C#N | . | 104.1* | +
CC1CCCN(CCCNC(=O)c2coc3nc4ccccc4nc23)C1 (stereo not drawn) | 15.4 | 139.6* | +
COc1ccccc1/C=c1\sc2nc(-c3ccncc3)nn2c1=O | -13.0 | . | .
COc1ccc(CNC(=O)c2sc(=S)n(-c3ccc(OC)cc3)c2N)cc1 | . | 8.7 | .
O=C(CCn1cnc2ccccc2c1=O)Nc1cccc(Cl)c1 | -15.9 | 7.5 | .
COC(=O)c1cccc(NC(=O)c2ccco2)c1 | . | -2.9 | .
CCN(CC)CCCCCOc1ccccc1OC | -4.3 | -8.9 | .
COCCn1c(N)c(C#N)c2nc3ccccc3nc21 | . | 55.4* | +
CC(C)CNC(=O)c1coc(=O)c(Br)c1 | . | 3.8 | .
N#Cc1ccccc1NC(=O)Nc1ccc(Cl)cc1 | . | 40.2* | +
COc1ccc(C(=O)C(c2ccccc2)N2CCOCC2)cc1 (stereo not drawn) | -11.1 | 4.6 | .
O=[N+]([O-])c1ccc(C(=Nc2cccc3ccccc23)N2CCOCC2)cc1 | . | 9.2 | .
CCn1c(Cc2ccccc2)nnc1SCC(=O)NC1CC1 | . | -16.0 | .
CC(=O)c1ccc(/C=C/c2nc3ccccc3n2C)o1 | . | . | +
O=C(COc1ccc(Cl)cc1)Nc1ccc2oc(-c3ccncc3)nc2c1 | -1.2 | 11.8 | .
SMILES | RT RNaseH block | RmlC RmlD mix | RmlCD fluor art
Cc1ccc(-n2c(C)cc(/C=c3/sc4nc5ccccc5n4c3=O)c2C)cc1 | . | 10.2 | .
Cc1cc2oc(=O)cc(CN3CCC(C)CC3)c2cc1Cl | 1.5 | -21.0 | .
COc1cc(=O)n(C)c2cc(N(C)C)ccc12 | -16.4 | 79.8* | +
O=C(Nc1ccccc1C(F)(F)F)N1CCN(C(c2ccccc2)c2ccccc2)CC1 | . | 7.7 | .
CCOc1cc(/C=N/n2cnnc2)ccc1O | -4.5 | 7.1 | .
CCCCc1c(C)c(C#N)c2[nH]c3ccccc3n2c1=O | . | 11.1 | .
Cc1cc(=O)n2c(ccc3ccccc32)c1C#N | -18.5 | 7.9 | .
COc1ccccc1NS(=O)(=O)c1ccccc1C#N | -84.3 | 10.6 | .
N#Cc1ccccc1NC(=O)Nc1cccc(Cl)c1 | -12.0 | 43.7* | +
CCNc1nc(NCC)nc(Oc2ccc(N)cc2)n1 | . | -5.7 | .
CCn1c(=N)c(C(=O)NCc2cccnc2)cc2c(=O)n3cccc(C)c3nc21 | -33.2 | . | .
CCCCc1cc(=O)oc2c(CN(CC)CC)c(O)c(Cl)cc12 | . | 85.4* | +
COc1ccc(-c2nnc(SCC(=O)c3cccs3)o2)cc1 | -0.1 | -1.5 | .
C=CCOc1c(Br)cc(CNc2ccc(NC(=O)C(C)C)c(OC)c2)cc1OC | . | -6.8 | .
CCCc1cc(=O)n2c([nH]c3ccccc32)c1C#N | . | 38.8* | +
COc1cccc(OCCSc2nc(N)cc(N)n2)c1 | . | 30.7 | .
Cc1c(Cc2ccccc2)c(=O)oc2c(CN(C)C)c(O)c(Cl)cc12 | -8.8 | 144.7* | +
Nc1c(C(=O)NC2CCCCC2)c2nc3ccccc3nc2n1/N=C/c1ccco1 | 6.1 | . | .
C=CCn1c(=O)c(C#N)cc2c(=O)n3ccccc3nc21 | -12.8 | 57.8* | +
O=C(CSc1ncn[nH]1)c1ccco1 | 39.1 | 5.8 | .
CC(=O)Oc1ccc2ccc(=O)oc2c1 | . | + | +
CCN1CCc2c(sc(N)c2C#N)C1 | 14.9 | 8.5 | .
Cc1cc(C)nc(SCC(=O)NC2=NC(=O)C(C)S2)n1 (stereo not drawn) | 27.7 | 6.5 | .
C=CCn1c(CNC(=O)c2ccccc2C)nnc1SCC(=O)NC1CCCC1 | 8.9 | -15.1 | .
COc1ccc(-c2cc(C(F)(F)F)n3nc(C(=O)Nc4cc(C)on4)cc3n2)cc1OC | -14.2 | . | .
SMILES | RT RNaseH block | RmlC RmlD mix | RmlCD fluor art
COc1cc(OC)cc(C(=O)Nc2ccc(-c3nc4ccccc4o3)cc2)c1 | -2.7 | -12.5 | .
CNC(=O)c1ccc(-c2ccc(OC)cc2)s1 | . | 85.3* | +
Cc1nc2ccccc2n1CC(O)COCC1CC=CCC1 (stereo not drawn) | . | -13.1 | .
COc1ccccc1Oc1c(C)oc2cc(OC(=O)c3ccco3)ccc2c1=O | 6.2 | 105.0* | +
C=CCNC(=O)NC(=O)COC(=O)/C(C#N)=C/c1cc(C)n(CCC(C)C)c1C | . | 30.0* | +
CC(=O)Oc1ccc2cc(-c3nc4ccccc4n3C)c(=O)oc2c1 | -1.9 | . | +
CC1C(C(=O)Nc2ccccc2)CCCC1(C)C(=O)O (stereo not drawn) | . | -9.9 | .
CC(C)(C)NC(=O)Cc1ccc(S(=O)(=O)N2CCCC2)s1 | . | -6.6 | .
CCn1c2ccccc2c2nnc(SCCCn3c(=O)[nH]c4ccccc43)nc21 | -67.2 | 82.0* | i
CCOc1ccccc1-c1nn2c(Cc3ccccc3)nnc2s1 | -39.0 | -5.4 | .
CC1(c2nnc(-c3ccncc3)o2)CC(c2ccc(F)cc2)=NO1 (stereo not drawn) | . | -13.5 | .
C=CCn1c(N)c(C(=O)N2CCN(C)CC2)sc1=S | 29.0 | -10.3 | .
Cc1cc(C)nc(Nc2nc3ccccc3[nH]2)n1 | 10.0 | -0.5 | .
COc1cc2cc(CN(Cc3ccc4c(c3)OCO4)C(=O)c3ccco3)c(=O)[nH]c2cc1OC | . | 45.8* | +
N#Cc1c(N)sc2c1CCCCCC2 | -43.4 | -14.7 | .
Cn1c(Cc2cccs2)nnc1SCc1nc2ccccc2[nH]1 | -7.7 | 3.5 | .
C=CCn1c(Cc2c[nH]c3ccccc23)nnc1SCC(=O)NCc1ccccc1 | . | 1.2 | .
CN(C)CCNc1oc(-c2ccccc2F)nc1C#N | -9.3 | 46.5* | +
CCOC(=O)c1cc(-c2ccc(C)cc2)n(CCC(=O)NCCN(C)C)c1C | 2.6 | ? | .
CCc1nnc(NC(=O)C2Cc3ccccc3CN2S(=O)(=O)c2ccc(C)cc2)s1 (stereo not drawn) | . | -12.2 | .
COc1cc2c(c(OC)c1)C(c1cccc(OC)c1OC)CC(=O)N2 (stereo not drawn) | -43.5 | 8.8 | .
CCOC(=O)c1c(N)sc(-c2ccccc2)c1C | . | -9.2 | .
Cc1cccn2c(=O)c3cc(C(=O)N4CCN(C(=O)c5ccco5)CC4)n(C)c3nc12 | -4.8 | . | .
CS(=O)(=O)N1CC(C(=O)NC2CC2)Oc2ccc(Cl)cc21 (stereo not drawn) | . | -2.7 | .
COC(=O)C1=CN(CCCN2CCCC2=O)C=C(C(=O)OC)C1c1ccccc1C(F)(F)F | -3.4 | 68.4* | +
